# In the library only some 18% were active in any assay of this set; here they are far more common.
# DT40 TDP1 no CPT – qHTS for Inhibitors of human tyrosyl-DNA phosphodiesterase 1 (TDP1): qHTS in cells in absence of CPT; DT40 Tdp1-/- hTDP1 cells, no CPT, ATP luminescence, 48 h; Potency, µM (titrated, usually from 46.2 µM), for the others: top-dose activity change, negative = growth inhibition, actives largely listed as inhibitors; 420,000 compounds, 15% hits; note: potency is the fitted concentration of half-maximal effect; nearly all actives have a fitted effect of over 55% in size
#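 Compound effects on proliferation are scored in DT40 Tdp1-/-;hTDP1 cells in the absence of CPT. ATP levels (CellTiter-Glo luminescence) are recorded after a ≥48 hr, 37 °C incubation.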
# CtBP-E1A blk – blocks the CtBP interaction with E1A | AID 651724 | activity change, % (concentration not given with the values) | 340,000 compounds, 0.49% hits | AlphaScreen GST-E1A/His-CtBP binding, 1536-well; active compounds read low; in the data active = activity change below about -65%; inconclusive = mostly about -30% to -63%
#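 Steps: dispense buffer (Tris pH 8.0, NaCl 300 mM, TCEP 1 mM, BSA, Tween 20); add 5X protein mix (GST-E1A, His-CtBP, 125 nM each); pin 23 nL compound; 2 h at 37 °C, dark; add 5X beads (50 ug/mL); 1 h; read.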
# IL1B secr inh – blocks inflammasome-driven IL-1 beta release | THP-1 LPS/ATP IL-1B secretion, AlphaLISA, 16 h; active compounds read low | activity change, % at 57.5 µM | 360,000 compounds, 4.7% hits; in the data active = activity change below about -50%; inconclusive = mostly about -30% to -49%
#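 THP-1 cells pretreated 1 hr with compounds (up to 57.5 uM final), then stimulated with LPS (250 ng/mL final) plus ATP (1.25 mM final); secreted IL-1B measured by AlphaLISA after 16 hr, decreased signal indicating inhibition.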
# TDP1 block – TDP1 (human) enzyme inhibition | Q9NUW8 | recombinant TDP1, AlphaScreen DNA substrate cleavage | Potency, µM (top dose mostly 130 µM), without a hit: at the top dose activity change, negative = inhibition, actives largely listed as inhibitors | 350,000 compounds, 0.28% hits | AID 485290; note: potency is the fitted concentration of half-maximal effect; nearly all actives have a fitted effect of over 40% in size
#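 Compounds were preincubated with Tdp1 (1 nM final) for 15 min at room temperature before substrate (15 nM final) started a 5 min reaction; beads (10 ug/ml final) were then added for 10 min before AlphaScreen detection.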
# DT40 TDP1 CPT – DT40-hTDP1 cell growth loss with CPT. chicken DT40 Tdp1-/-;hTDP1 cells + 20 nM CPT, ATP luminescence, 48 h. Potency, µM (top dose mostly 46.2 µM), for inactives: top-dose activity change, negative = growth inhibition, actives largely listed as inhibitors. 420,000 compounds, 12% hits; note: potency is the fitted concentration of half-maximal effect; nearly all actives have a fitted effect of over 55% in size
#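 Cell growth measured by CellTiter-Glo luminescence after a minimum 48 h, 37 C compound exposure with 20 nM CPT in Tdp1-knockout DT40 cells stably expressing hTDP1, seeded 400/well; qHTS titration format.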
# Six1-Eya2 inh – Six1/Eya2 interaction inhibition. activity change, % (concentration not given with the values). 360,000 compounds, 0.56% hits. AID 651725. AlphaScreen GST-Six1/His-Eya2 binding, biochemical; active compounds read low. Q15475+O00167; in the data active = activity change below about -65%; inconclusive = mostly about -30% to -63%
#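 Compounds are tested against tagged Six1 and Eya2 proteins bridged by glutathione donor and nickel acceptor beads; after a one-hour incubation at 37 °C without light, AlphaScreen emission is recorded.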
# Numbers without * were called inactive; ? = inconclusive; . = no result shown; [ ] = remark or other dose. Unless noted, calls come from the whole dose curve; as a rule, active = well fitted curve in the direction sought with a large enough effect; inconclusive = small, poorly fitted or top-dose-only effect, or another doubt; inactive = no such curve, though single readings can be large; an effect the other way counts as inactive or inconclusive. % is set by controls: 0 for no effect and ±100 for the full control effect.
SMILES,DT40 TDP1 no CPT,CtBP-E1A blk,IL1B secr inh,TDP1 block,DT40 TDP1 CPT,Six1-Eya2 inh
COc1ccc2ncc3c(-c4ccc(C)c(C)c4)nn(CC(=O)Nc4ccccc4)c3c2c1,18µM*,.,.,5%,15µM*,.
COC(=O)c1scc(S(=O)(=O)C(C)C)c1N/N=C(\C#N)C(=O)c1ccc(Cl)cc1,23µM*,.,-8,8%,?,-5
Clc1ccc(-c2c[n+](Cc3ccc(Br)cc3)c3n2CCCCC3)cc1,2.6µM*,3,-62*,3%,2.6µM*,-4
Oc1c(N=NC(=S)Nc2ccccc2F)c2ccccc2n1Cc1ccccc1Cl,5.8µM*,?,?,11%,6.5µM*,?
COc1ccccc1NC(=O)CSc1nc2ccccc2nc1N1CC(C)OC(C)C1 (configuration not stated),?,10,25,.,21µM*,7
COc1ccc(S(=O)(=O)Nc2ccc(F)c(F)c2)cc1C(=O)N1CCOCC1,0%,3,17,2%,-2%,12
Cc1ccccc1NC(=O)CCn1c(=O)oc2ccccc21,4%,5,-4,0%,0%,0
CCN(CC)CCC(c1ccc(N(C)C)cc1)c1c(OC)cc(OC)c2ccc(=O)oc12 (configuration not stated),13µM*,-20,-2,.,10µM*,-29
CCC(=O)Nc1ccc2oc(-c3cccc(C)c3)nc2c1,5.8µM*,-3,-21,2%,7.3µM*,1
COc1ccc(-c2nc(CCNC(=O)c3ccco3)cs2)cc1OC,21µM*,-3,-9,0%,?,-25
O=C(Cn1c(C(F)(F)F)nc2ccccc21)Nc1ccccc1N1CCOCC1,-26%,1,18,4%,-24%,-2
COc1ccc(CNC(=O)CCCN2C(=O)COc3ccc(C)cc32)cc1,-19%,.,.,4%,?,.
COc1cc(/C=C2/NC(=O)NC2=O)cc(Br)c1OCc1ccc(C(=O)O)cc1,-3%,.,4,71µM*,5%,-13
COc1ccc(NC(=O)c2oc3ccccc3c2NC(=O)C(C)(C)C)cc1,?,0,-55*,7%,?,1
Cc1ccccc1NC(=O)c1ccc(-c2ccc(Cl)cc2Cl)o1,13µM*,17,-11,-6%,?,15
O=C(OCC#CCSc1nnc(-c2ccccc2F)o1)c1ccc(F)cc1,.,.,.,-17%,.,.
O=C(COC(=O)/C=C/c1ccc(Cl)c(Cl)c1)NC1CCS(=O)(=O)C1 (configuration not stated),18µM*,?,0,1%,10µM*,-4
COC(=O)c1sccc1NC(=S)OC,-26%,-2,-3,-4%,18%,10
CC(NC(=O)COc1ccccc1Cl)c1ccccc1 (configuration not stated),?,.,-12,.,-19%,21
CC1CCN(CCOc2cccc(Br)c2)CC1,-26%,3,-6,-3%,30%,-6
COc1ccc(-c2c(C)nc(N)nc2-c2ccc(OC)cc2O)cc1,-25%,?,11,.,1%,?
O=C(Nc1cccc(Br)c1)c1ccc(Cl)c(S(=O)(=O)N2CCOCC2)c1,18µM*,12,-96*,-4%,15µM*,-28
CC(C)[C@H](N)c1nnc(SCC(=O)c2ccc(Cl)cc2)o1,13µM*,-3,-10,8%,12µM*,0
COc1ccc(NC(=O)c2cc([N+](=O)[O-])ccc2N2CCCCC2)cc1,21µM*,-22,18,10%,21µM*,-17

# Compound activity (PubChem)
